Compounds without any hit were thinned out: in the full panel of roughly 83,000, 20% have a hit.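 A percent growth of 40 corresponds to 60% growth inhibition; 0 means no net growth; -100 means all cells died. Active threshold: below 10.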 Unmarked numbers belong to inactive results. Activity calls are given as the source filed them.

Our source for the growth values is PubChem BioAssay (NCI).

Some test systems named below: NCI-H23 lung; NCI-H226 lung; NCI-H322M lung; HOP-62 NSCLC; NCI-H460 lung; HOP-92 NSCLC; NCI-H522 lung; A549/ATCC NSCLC; 786-0 renal; COLO 205 colon; DU-145 prostate; K-562 leukemia; MALME-3M melanoma; MDA-MB-231 breast; RXF 393 renal; SF-268 CNS; SF-295 CNS; SF-539 CNS; UACC-257 melanoma; M14 melanoma.
Assay in all cases: NCI-60 one-dose screen, 48 h (100 = growth as untreated, 0 = no growth, -100 = all killed)
Details in all cases: 10 µM unless noted

With `O=C1Nc2ccc3c(c2/C1=C\c1cc2c(cc1Br)OCO2)OCO3`, the growth in the assay with NCI-H23 lung was 19.5%; in the assay with NCI-H226 lung, 13.4%; in the assay with NCI-H322M lung, 1.4% (active); with HOP-62 NSCLC, -21.3% (active); in the assay with NCI-H460 lung, -31.2% (active); with HOP-92 NSCLC, -5.47% (active). For the same molecule, the growth was 16.4% in the assay with NCI-H522 lung; 27.9% in the assay with A549/ATCC NSCLC; 10.7% in the assay with 786-0 renal; -37.1% (active) in the assay with COLO 205 colon; -12.6% (active) with DU-145 prostate; 14.9% in the assay with K-562 leukemia. Further, the growth with MALME-3M melanoma is -5.38% (active); in the assay on MDA-MB-231 breast it was 24.5%; in the assay on RXF 393 renal, -16.3% (active); in the assay on SF-268 CNS, 33.8%; in the assay on SF-295 CNS, 11.2%; in the assay on SF-539 CNS it was -36% (active). The growth with UACC-257 melanoma is 58.3%; in the assay with M14 melanoma it was -6.52% (active).

Consider `COc1ccc2c(c1)NC1=C(C(=O)OC1)C2c1cc(OC)c2c(c1)OCO2` (stereo not given), for which the growth in the assay with NCI-H23 lung was 33%; in the assay with NCI-H226 lung, 34%; in the assay with NCI-H322M lung, 52.4%; in the assay with HOP-62 NSCLC, 43.2%; with NCI-H460 lung it was 4.54% (active); in the assay on HOP-92 NSCLC, 43.8%. For the same molecule, the growth in the assay on NCI-H522 lung is -13.1% (active); in the assay with A549/ATCC NSCLC, 12%; with 786-0 renal, 22.3%; with COLO 205 colon it was -56.9% (active); with DU-145 prostate it was -20.6% (active); with K-562 leukemia, 10.8%. Further, the growth in the assay with MALME-3M melanoma is 52.7%; with MDA-MB-231 breast, 11.3%; in the assay on RXF 393 renal, 28%; with SF-268 CNS, 22.8%; in the assay on SF-295 CNS, 6.7% (active); in the assay with SF-539 CNS, 6.15% (active). Also, the growth in the assay with UACC-257 melanoma was 71.6%; in the assay with M14 melanoma, 5.09% (active).

As for `NC1=NN(O)C2=CC([N+](=O)[O-])C=CC2=N1` (stereo not given), the growth in the assay with NCI-H23 lung was 97%; with NCI-H226 lung, 110%; in the assay on NCI-H322M lung it was 113%; in the assay with HOP-62 NSCLC it was 98.9%; in the assay with NCI-H460 lung, 110%; in the assay with HOP-92 NSCLC, 94.1%. Also, the growth in the assay with NCI-H522 lung is 94.2%; in the assay with A549/ATCC NSCLC, 110%; with 786-0 renal, 103%; in the assay on COLO 205 colon, 111%; in the assay with DU-145 prostate, 114%; in the assay on K-562 leukemia, 103%. Besides, the growth with MALME-3M melanoma is 137%; in the assay on MDA-MB-231 breast, 118%; with RXF 393 renal, 115%; in the assay on SF-268 CNS, 101%; with SF-295 CNS, 117%; with SF-539 CNS it was 98.5%. Moreover, the results for the growth with UACC-257 melanoma and in the assay with M14 melanoma were 94.8% and 113%, respectively.

Turning to `COc1cc(/C=C/C(=O)/C=C/c2cc(OC)c3c(c2)OCO3)cc2c1OCO2`, the growth in the assay with NCI-H23 lung was 80.5%; in the assay on NCI-H226 lung, 78.8%; with NCI-H322M lung, 108%; with HOP-62 NSCLC it was 106%; with NCI-H460 lung it was 105%; in the assay with HOP-92 NSCLC, 83.9%. Further, the growth was 101% in the assay on NCI-H522 lung; 93.5% with A549/ATCC NSCLC; 100% in the assay with 786-0 renal; 96.5% in the assay on COLO 205 colon; 107% in the assay on DU-145 prostate; 50.9% with K-562 leukemia. For the same molecule, the growth in the assay on MALME-3M melanoma was 98.2%; in the assay with MDA-MB-231 breast, 80.2%; in the assay on RXF 393 renal, 72.4%; in the assay with SF-268 CNS it was 88.7%; in the assay with SF-295 CNS it was 94.5%; with SF-539 CNS, 100%. Moreover, the figures for the growth with UACC-257 melanoma and in the assay with M14 melanoma were 103% and 31.2%, respectively.

As for `CCOC(=O)C1CCNC(=O)C1=O` (stereo not given), the growth with NCI-H23 lung was 107%; in the assay on NCI-H226 lung it was 97%; with NCI-H322M lung it was 144%; with HOP-62 NSCLC, 112%; in the assay on NCI-H460 lung it was 113%; in the assay on HOP-92 NSCLC, 102%. For the same molecule, the growth is 116% in the assay on NCI-H522 lung; 109% in the assay with A549/ATCC NSCLC; 98% in the assay with 786-0 renal; 114% in the assay on COLO 205 colon; 115% in the assay with DU-145 prostate; 109% in the assay on K-562 leukemia. Moreover, the growth was 126% in the assay on MALME-3M melanoma; 106% in the assay on MDA-MB-231 breast; 108% in the assay on RXF 393 renal; 108% with SF-268 CNS; 122% with SF-295 CNS; 112% in the assay with SF-539 CNS. In addition, the figures for the growth in the assay with UACC-257 melanoma and in the assay on M14 melanoma were 126% and 108%, respectively.

On to `Cc1c(C(=O)/C=C/c2csc3ccccc23)[n+](=O)c2ccccc2n1[O-]`, for which the growth with NCI-H23 lung is 44.4%; in the assay with NCI-H226 lung, 78.1%; with NCI-H322M lung, 81.8%; in the assay with HOP-62 NSCLC it was 98.7%; in the assay on NCI-H460 lung it was 66.6%; with HOP-92 NSCLC, 43.9%. Also, the growth in the assay with NCI-H522 lung is 6.66% (active); in the assay with A549/ATCC NSCLC, 61.7%; in the assay with 786-0 renal it was 88.3%; with COLO 205 colon, 73.4%; in the assay with DU-145 prostate, -3.03% (active); in the assay with K-562 leukemia it was 21.7%. Further, the growth is 125% in the assay on MALME-3M melanoma; 64.2% in the assay on MDA-MB-231 breast; 13.1% in the assay with RXF 393 renal; 44% in the assay on SF-268 CNS; 84.6% in the assay on SF-295 CNS; 89.2% in the assay with SF-539 CNS. The growth was 81.5% in the assay with UACC-257 melanoma and 62.9% in the assay on M14 melanoma.

On to `O=C1C2(c3ccccc3)C(c3ccccc3)=C(c3ccccc3)C1(c1ccccc1)C1CC=CC12` (stereo not given), for which the growth with NCI-H23 lung is 75.9%; in the assay with NCI-H226 lung, 74%; with NCI-H322M lung, 84.7%; in the assay with HOP-62 NSCLC, 102%; in the assay with NCI-H460 lung, 84.4%; in the assay with HOP-92 NSCLC, 1.51% (active). Also, the growth was 71.3% in the assay with NCI-H522 lung; 78.3% with A549/ATCC NSCLC; 85.9% in the assay on 786-0 renal; 112% in the assay on COLO 205 colon; 101% in the assay with DU-145 prostate; 69.3% in the assay with K-562 leukemia. Also, the growth is 82.9% with MALME-3M melanoma; 70.7% in the assay with MDA-MB-231 breast; 84.6% in the assay on RXF 393 renal; 91.1% with SF-268 CNS; 68.1% with SF-295 CNS; 89.3% with SF-539 CNS. The growth with UACC-257 melanoma is 78.4%; with M14 melanoma, 95.4%.

In the case of `CCc1ccc(-c2ccc(=O)n(-c3ccc(S(N)(=O)=O)cc3)n2)cc1`, the growth with NCI-H23 lung was 59.9%; in the assay on NCI-H226 lung, 94.1%; with NCI-H322M lung, 115%; in the assay on HOP-62 NSCLC, 56.9%; with NCI-H460 lung it was 12.6%; in the assay with HOP-92 NSCLC, 65.7%. Also, the growth in the assay on NCI-H522 lung is -33.6% (active); in the assay on A549/ATCC NSCLC, 18%; with 786-0 renal, 50%; in the assay with COLO 205 colon, 26%; in the assay on DU-145 prostate, 59.6%; in the assay on K-562 leukemia, 11%. Moreover, the growth in the assay with MALME-3M melanoma was 35.6%; with MDA-MB-231 breast, 66.8%; in the assay on RXF 393 renal it was -31.8% (active); in the assay on SF-268 CNS it was 42.1%; in the assay with SF-295 CNS, 18.4%; in the assay on SF-539 CNS it was 43.6%. The growth is 22.3% in the assay on UACC-257 melanoma and 17.7% in the assay with M14 melanoma.
